Values joined by “and” are separate entries in the source; they are usually repeats but may differ in a detail not shown here. Identical values can stand only once. Results filed as inconclusive are left out. Where a call stands in place of a potency, no number is given. Where a structure was tested more than once in an assay, its records may differ in their call. Active and inactive are the calls of the source. The call rests on the fitted dose curve; in most records, active means well fitted inhibition curve with a large enough effect in the repeat runs; inconclusive means weak or mixed curves; inactive means no such curve, though single readings can be large or run the other way.
Target: Cytochrome P450 1A2 (Homo sapiens) (UniProt P05177)
Sequence (P05177 whole entry, looked up): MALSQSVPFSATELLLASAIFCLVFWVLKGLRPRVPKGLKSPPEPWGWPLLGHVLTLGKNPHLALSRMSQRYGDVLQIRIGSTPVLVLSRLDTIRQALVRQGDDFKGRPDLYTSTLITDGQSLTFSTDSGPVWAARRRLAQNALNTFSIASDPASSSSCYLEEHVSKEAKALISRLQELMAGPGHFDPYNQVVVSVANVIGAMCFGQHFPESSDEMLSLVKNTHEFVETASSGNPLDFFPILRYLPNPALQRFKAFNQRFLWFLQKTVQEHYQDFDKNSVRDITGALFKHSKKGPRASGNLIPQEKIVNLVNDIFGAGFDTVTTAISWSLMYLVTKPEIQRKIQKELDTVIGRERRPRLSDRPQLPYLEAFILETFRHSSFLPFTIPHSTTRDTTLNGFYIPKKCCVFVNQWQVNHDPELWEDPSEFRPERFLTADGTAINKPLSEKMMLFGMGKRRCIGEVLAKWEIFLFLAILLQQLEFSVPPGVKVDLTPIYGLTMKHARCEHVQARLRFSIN
Test: Cytochrome P450 Family 1 Subfamily A Member 2 (CYP1A2) small molecule antagonists: luciferase reporter qHTS assay (AID 1671199); further: nearly all actives have a fitted effect of over 50% in size
Conditions: P450-Glo CYP1A2 enzyme, luciferin luminescence, 1 h; series mostly up to 115 µM
How it was run: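 Read-out is luminescence from luciferin detection reagent (20 min) proportional to CYP1A2 activity; compounds in DMSO preincubated 10 min with enzyme and proluciferin substrate, then NADPH regeneration solution, 1 h, room temperature.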
Potency means the concentration at half of the fitted maximal effect.

| SMILES | Potency |
| --- | --- |
| CCCCOCCOCCOC(C)=O | inactive |
| C=CCOC(=O)CC(C)C | inactive |
| CCCCNC(=O)NS(=O)(=O)c1ccc(N)cc1 | inactive |
| O=C1OC(c2ccc(O)cc2)(c2ccc(O)cc2)c2ccccc21 | 56 µM (active) and inactive |
| CCN(CC)CCOC(=O)c1ccc(N)cc1 | inactive |
| O=C1CCCCCN1 | inactive |
| O=c1c(-c2ccc(O)cc2)coc2cc(O)cc(O)c12 | 19.7 µM (active) and 39.9 µM (active) |
| C#C[C@]1(O)CC[C@H]2[C@@H]3CCC4=CC(=O)CC[C@@H]4[C@H]3CC[C@@]21CC | inactive |
| C#C[C@]1(O)CC[C@H]2[C@@H]3CCc4cc(O)ccc4[C@H]3CC[C@@]21C | inactive and 17.4 µM (active) |
| Nc1cccc(N)c1 | 63.2 µM (active) and 39.4 µM (active) and 31.7 µM (active) |
| CC(C)Cc1ccc(C(C)C(=O)O)cc1 (stereo not given) | inactive |
| C=CC(=O)NC(C)(C)CS(=O)(=O)O | inactive |
| COCC(C)N (stereo not given) | 44.8 µM (active) |
| CC(=O)/C=C/C1=C(C)CCCC1(C)C | inactive |
| CCCCCCCCOc1ccc(C(=O)c2ccccc2)c(O)c1 | inactive |
| CC(C)(C)NCC(O)c1ccc(O)c(CO)c1 (stereo not given) | inactive |
| Cc1cccc(C)c1O | 36.1 µM (active) |
| NC(=O)c1ccc([N+](=O)[O-])cc1Cl | inactive |
| COC1=CC(=O)C[C@@H](C)[C@]12Oc1c(Cl)c(OC)cc(OC)c1C2=O | inactive |
| CN(C)C=O | inactive |
| Cc1ccc(O)c(-n2nc3ccccc3n2)c1 | 2.23 µM (active) and 1.42 µM (active) and 2.57 µM (active) |
| C=C(C)OC(C)=O | inactive |
| CC(=O)Oc1ccccc1C(=O)O | inactive and 24.5 µM (active) |
| CC1=C(/C=C/C(C)=C/C=C/C(C)=C/C(=O)O)C(C)(C)CCC1 | inactive |
| O=C(O)CN(CC(=O)O)CC(=O)O | inactive |
| CCCCCCCC(=O)OCC(O)CO (stereo not given) | inactive |
| O=[N+]([O-])c1ccc(O)cc1 | 20.8 µM (active) and inactive |
| C/C=C/c1ccc(O)c(OC)c1 | 20 µM (active) and 22.4 µM (active) and 11.5 µM (active) |
| N[C@@H](Cc1c[nH]c2ccc(O)cc12)C(=O)O | 30.8 µM (active) and 30.9 µM (active) |
| c1ccc2[nH]c(-c3cscn3)nc2c1 | 5.06 µM (active) and 2.83 µM (active) and 2.45 µM (active) |

— PubChem BioAssay (Tox21)
